PubChem BioAssay (Tox21)
Unmarked numbers belong to inactive results. Active and inactive are the calls of the source. Calls follow the shape of the dose curve; as a rule, active = well fitted activation curve with a large enough effect in the repeat runs; inconclusive = weak or mixed curves; inactive = flat fitted curve, though single readings scatter.

Assay: A CellTox Green Cytotoxicity Assay to monitor cytotoxicity in HEK293 cells - 0 hour (AID 1224869); also: nearly all actives have a fitted effect of over 50% in size
Conditions: CellTox Green fluorescence; series mostly up to 76.8 µM; cytotoxicity: at the top concentration
From the text: National Center for Advancing Translational Sciences [NCATS]
NIH Chemical Genomics Center [NCGC]
U.S. Environmental Protection Agency [EPA]
National Institutes of Environmental Health Sciences [NIEHS]
National Toxicology Program [NTP]
Cell-based models are critical for drug discovery. Determining the natural cytotoxic effects resulting from test compounds is an essential research activity. A CellTox Green Cytotoxicity Assay to monitor cytotoxicity in real time of continues cell culture during 40 hours of the compound treatment was used to screen Tox21 10K library compounds in Hek293 cells. CellTox Green Cytotoxicity Assay is a nonlytic, homogeneous, biofluorescent method to measure cytotoxicity in cell culture after experimental manipulation. The assay system uses a proprietary asymmetric cyanine dye that is excluded from viable cells but preferentially stains the dead cell's DNA. […] Viable cells produce no appreciable increases in fluorescence. Therefore, the fluorescence signal produced by the binding interaction with dead cell DNA is proportional to cytotoxicity.
The mixture of Hek293 cell suspension and reagents were dispensed at 600cells/6 ul/well in 1536-well tissue culture treated black solid bottom plates using a Multidrop dispenser. After the assay plates were incubated at a 37 C/5% CO2 incubator for 5 hours, 23 nL of compounds dissolved in DMSO, positive and negative controls was transferred to the assay plate by a pintool work station. The plates were incubated at 37 C for 40 hours. The fluorescence intensity were measured at 0h, 8h, 16h, 24h, 32h and 40h time points using ViewLux plate reader during compound treatment.
% is scaled to controls: 0 for no effect and ±100 for the full control effect; potency is read from the fitted curve at half-maximal effect.

Row | Compound | cytotoxicity | Potency
1 | Oc1ccc(N=Nc2ccccc2)cc1 | 1.18% | 
2 | CC(C)(C)C(=O)OCOC(=O)C1N2C(=O)CC2S(=O)(=O)C1(C)C (stereo not given) | 0.623% [at 35.3 µM] | 
3 | O=C(OC[C@H]1O[C@@H](OC(=O)c2cc(O)c(O)c(OC(=O)c3cc(O)c(O)c(O)c3)c2)[C@H](OC(=O)c2cc(O)c(O)c(OC(=O)c3cc(O)c(O)c(O)c3)c2)[C@@H](OC(=O)c2cc(O)c(O)c(OC(=O)c3cc(O)c(O)c(O)c3)c2)[C@@H]1OC(=O)c1cc(O)c(O)c(OC(=O)c2cc(O)c(O)c(O)c2)c1)c1cc(O)c(O)c(OC(=O)c2cc(O)c(O)c(O)c2)c1 | -16.9% [at 15.8 µM] | 
4 | C[n+]1ccn(Cc2ccccc2)c1 | 0.359% | 
5 | COCCCC/C(=N\OCCN)c1ccc(C(F)(F)F)cc1 | -8.59% [at 35.3 µM] | 
6 | CCC(C)Nc1ccc(NC(C)CC)cc1 (stereo not given) | 0.541% | 
7 | CCC1OCC(COc2ccc(Oc3ccccc3)cc2)O1 (stereo not given) | 5.06% | 
8 | CC(C)(C)C1CCC(CC2=C(O)c3ccccc3C(=O)C2=O)CC1 (stereo not given) | -7.13% [at 35.3 µM] | 
9 | C=CC(=O)OCC(CO)(COCC(COC(=O)C=C)(COC(=O)C=C)COC(=O)C=C)COC(=O)C=C | -0.573% | 
10 | O=[N+]([O-])c1cc([N+](=O)[O-])c2ccc(S(=O)(=O)O)cc2c1O | -0.374% | 
11 | CCCCCCCCCCCC[N+](C)(C)CCCCCCCCCCCC | -8.63% | 
12 | O=c1[nH]cnc2nc[nH]c12 | -12.4% [at 35.3 µM] | 
13 | CC1=C(C(=O)OC(C)C)C(c2cccc([N+](=O)[O-])c2)C(C(=O)OC2CN(C(c3ccccc3)c3ccccc3)C2)=C(N)N1 (stereo not given) | -3.41% [at 35.3 µM] | 
14 | CCN(Cc1cccnc1)C(=O)c1cccc(Cl)c1[C@]1(C)C(=O)N(Cc2ccc(OC)cc2OC)c2ccc(Cl)cc21 | 1.14% | 
15 | CCOC(=O)O[C@]1(C(=O)OCCl)CC[C@H]2[C@@H]3CCC4=CC(=O)C=C[C@]4(C)[C@H]3[C@@H](O)C[C@@]21C | 0.199% [at 35.3 µM] | 
16 | O=C1C=CC(=O)N1 | 0.0309% | 
17 | CNCc1cc(F)ccc1Oc1ccc(Cl)c(Cl)c1 | 0.945% | 
18 | CCCCN1CCCC[C@H]1C(=O)Nc1c(C)cccc1C | -4.49% [at 35.3 µM] | 
19 | Cc1cc(=O)oc2cc(N(C)C)ccc12 | 0.0243% | 
20 | NC(=O)CC[C@@H]1NC(=O)[C@H](Cc2ccccc2)NC(=O)[C@H](Cc2ccc(O)cc2)NC(=O)CCSSC[C@@H](C(=O)N2CCC[C@H]2C(=O)N[C@@H](CCCN=C(N)N)C(=O)NCC(N)=O)NC(=O)[C@H](CC(N)=O)NC1=O | -3.29% [at 35.3 µM] | 

Row | Compound | cytotoxicity | Potency
21 | COc1c(C)c2c(c(O)c1C/C=C(\C)CCC(=O)O)C(=O)OC2 | 1.9% [at 35.3 µM] | 
22 | N#CC1(c2ccc(F)cc2)CCC(=O)CC1 | 2.73% [at 35.3 µM] | 
23 | CC1(C)CCC(C)(C)c2cc(C(=O)Nc3ccc(C(=O)O)cc3)ccc21 | 0.587% | 
24 | NC(=O)NS(=O)(=O)c1ccc(N)cc1 | 0.643% [at 35.3 µM] | 
25 | Cc1cccc(N(C)C(=S)Oc2ccc3c(c2)C2CCC3C2)c1 (stereo not given) | -8.62% [at 35.3 µM] | 
26 | Nc1ccc2c3c(cccc13)-c1ccccc1-2 |  | 22.1 µM (active)
27 | O=C1C=CC(=O)N1c1ccc(Cc2ccc(N3C(=O)C=CC3=O)cc2)cc1 | -0.048% | 
28 | CC(C)c1ccc2c(c1)CC[C@H]1[C@](C)(CN)CCC[C@]21C | -2.57% | 
29 | CCCCC(CC)CN=C(N)NC(N)=NCCCCCCN=C(N)NC(N)=NCC(CC)CCCC (stereo not given) | 4.88% [at 35.3 µM] | 
30 | CC(=O)N1CCN(c2ccc(OC[C@H]3CO[C@](Cn4ccnc4)(c4ccc(Cl)cc4Cl)O3)cc2)CC1 | -5.86% | 
31 | N/C(=N\N=C\c1ccc(Cl)cc1)N/N=C/c1ccc(Cl)cc1 | -10.2% [at 35.3 µM] | 
32 | CCCCN1C(=O)[C@@H]([C@H](O)C2CCCCC2)NC(=O)C12CCN(Cc1ccc(Oc3ccc(C(=O)O)cc3)cc1)CC2 | -6.05% | 
33 | C[C@H](CCC(=O)O)[C@H]1CC[C@H]2[C@@H]3CC[C@@H]4C[C@H](O)CC[C@]4(C)[C@H]3CC[C@]12C |  | inactive
34 | CC(C)(C)c1ccc(C(=O)O)cc1 | 2.14% | 
35 | O=CC=C(c1ccccc1)c1ccccc1 | -0.369% | 
36 | Nc1c2ccccc2nc2ccccc12 |  | inactive
37 | Cc1cc2c(cc1C(F)(F)F)N(C(=O)Nc1ccc(Oc3cccnc3C)nc1)CC2 | -1.08% | 
38 | Cc1cc(N)c(S(=O)(=O)O)cc1Cl | 6.94% | 
39 | CC/C(=C(\c1ccc(O)cc1)c1ccc(OCCN(C)C)cc1)c1ccccc1 | -7.17% | 
40 | CS(=O)(=O)CCNCc1ccc(-c2ccc3ncnc(Nc4ccc(OCc5cccc(F)c5)c(Cl)c4)c3c2)o1 | 1.43% [at 35.3 µM] | 
